HSD17B inhib: blocks hydroxysteroid 17-beta dehydrogenase activity; Potency, µM (series often up to 57.1 µM), actives largely listed as inhibitors; recombinant HSD17B10, NADH fluorescence kinetic; hit rate 7.6% among 75,000;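 note: the protocol describes HADH2 (HSD17B10) and not the HSD17B4 of the title; nearly all actives have a fitted effect of over 70% in size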
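Activity followed as NADH fluorescence increase (ex 360, em 450 nm) every 30 seconds for 4 min, using final 90 uM beta-hydroxybutyryl CoA and 1 mM NAD+. Recombinant His-tagged enzyme, 20 nM, pH 9.0 Tris buffer, 15 min compound preincubation.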
4MU fluor: compound fluoresces in the 4-MU spectral region; compound autofluorescence, 340/450 nm, 4-MU equivalents; stronger effect = higher value; max dye-equivalent concentration, M; hit rate 11% among 59,000; in the data active = max dye-equivalent concentration above about 10 nM; inconclusive = mostly about 1.1 nM to 9.6 nM
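Compounds in 100 mM Tris, pH 8.0, sat 15 min at room temperature before fluorescence was read at 340 nm excitation/450 nm emission; a per-plate six-point 4-MU standard curve converted signals to dye-equivalent concentration at each compound concentration.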
HADH2 inhib: blocks human hydroxyacyl-CoA dehydrogenase type II. recombinant HADH2, NADH fluorescence, beta-hydroxybutyryl-CoA. Potency, µM (top dose mostly 57.1 µM), most hits filed as inhibitors. AID 886. hit rate 3.4% among 73,000; note: nearly all actives have a fitted effect of over 60% in size
Target sequence (Q99714 whole entry, looked up, one chain of several): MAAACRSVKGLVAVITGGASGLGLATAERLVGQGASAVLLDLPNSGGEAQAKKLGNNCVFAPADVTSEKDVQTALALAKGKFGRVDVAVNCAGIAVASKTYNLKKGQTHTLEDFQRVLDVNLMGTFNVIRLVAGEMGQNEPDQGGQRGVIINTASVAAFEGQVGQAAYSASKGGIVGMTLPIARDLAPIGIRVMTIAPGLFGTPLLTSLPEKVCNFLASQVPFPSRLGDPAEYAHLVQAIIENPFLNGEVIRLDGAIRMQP
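Read-out: 360 nm excitation, 450 nm emission, kinetic over 4 min. Conditions: His-tagged human HADH2 20 nM, pH 9.0 Tris with Tween-20, 1 mM NAD+, 90 uM beta-hydroxybutyryl-CoA.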
CRE-bla Fsk: modulators of forskolin-stimulated CRE signaling in CHO cells | Potency, µM (top dose mostly 38.2 µM), usual class: activators | AID 662 | CHO CRE-bla reporter (cAMP response element driving beta-lactamase), forskolin EC10, beta-lactamase ratio | hit rate 2.5% among 71,000; active = well fitted activation curve with a large enough effect in the signal ratio, with a control signal flat, not every such curve was filed as active; inconclusive = small, poorly fitted or top-dose-only effect, or effect the other way, or a change in a side signal; the % refers to the signal ratio
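AC50 values, positive or negative, reflect shifts in EC10 NKH 477-induced CRE-bla reporter activity in CHO cells. Incubation lasted 3 h at 37 °C before CCF4 substrate (2 h, room temperature) and ratiometric 460/530 nm reading.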
A350 fluor: compounds fluorescent in Alexa 350 spectral region; Compound autofluorescence, 340/450 nm, Alexa 350 dye-equivalents; stronger effect = higher value; AID 590; max dye-equivalent concentration, M; hit rate 11% among 59,000; in the data active = max dye-equivalent concentration above about 10 nM; inconclusive = mostly about 1.1 nM to 9.6 nM
AID923: qHTS Assay for Allosteric/Competitive Inhibitors of Caspase-1: Spectroscopic Profiling in AFC Spectral Region. compound fluorescence, AFC spectral region (405/520 nm). Potency, µM (series often up to 57.5 µM), actives largely listed as activators. hit rate 1.1% among 75,000
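Titrations up to 57 uM read every 20 sec for 3 min (405/520 nm) with 50 nM caspase 1 and 5 uM Ac-WEHD-AFC, pH 7.5 HEPES buffer. Fluorescence-vs-time intercept gave baseline, scaled against on-plate AFC standard.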
Large screens that a line does not name were inactive; ! = repeats disagree. In the library only some 14% were active in any assay of this set; here they are far more common. Unless noted, calls come from the whole dose curve; as a rule, active = well fitted curve in the direction sought with a large enough effect; inconclusive = small, poorly fitted or top-dose-only effect, or another doubt; inactive = no such curve, though single readings can be large; an effect the other way counts as inactive or inconclusive.

FC(F)(F)c1cc(-c2ccc3c(c2)OCO3)nc(NCc2ccco2)n1	HSD17B inhib 25µM, 4MU fluor 3.2e-08M, HADH2 inhib inconclusive, CRE-bla Fsk inconclusive, A350 fluor 2.6e-08M
CN1CCc2c(sc3c2c(=O)n(-c2ccccc2)c2nnc(SCc4ccc(F)cc4)n32)C1	HSD17B inhib inconclusive, 4MU fluor inconclusive, HADH2 inhib inconclusive, A350 fluor 1.02e-08M
Cc1cc(=O)oc2cc(NC(=O)CCCC(=O)O)ccc12	HSD17B inhib 25µM, 4MU fluor 1.3e-07M, HADH2 inhib 13µM, A350 fluor 1.2e-07M
COC(=O)c1cccc(NC(=O)CSc2nnc(C)n2Cc2ccccc2)c1	A350 fluor inconclusive
CO[C@@H]1COC(=O)C/C=C\[C@@H](C)[C@H](OC)COC(=O)C/C=C\[C@H]1C	none (no result: 4MU fluor, CRE-bla Fsk, A350 fluor)
CSc1nnc2n(-c3ccccc3)c(=O)c3c4c(sc3n12)CCC4	CRE-bla Fsk 2.51µM
CCCOc1ccc(CSc2nnc(CCC)n2N)cc1	CRE-bla Fsk inconclusive
S=C(Nc1ccccn1)c1ccccn1	HADH2 inhib 6.3µM (no result: 4MU fluor, A350 fluor)
CC(C)C(=O)Nc1c2c(nc3ccccc13)N(C)CC2	HSD17B inhib 31.6µM (no result: 4MU fluor, CRE-bla Fsk, A350 fluor)
CCCCCn1c(=O)[nH]c2cc(C(=O)O)ccc2c1=O	HSD17B inhib 25µM, 4MU fluor 1.3e-08M, A350 fluor 1.2e-08M
Cc1cc(N2CCOCC2)n2nc(-c3cccc(F)c3)cc2n1	HSD17B inhib inconclusive, 4MU fluor 2.9e-07M, HADH2 inhib inconclusive, A350 fluor 4.7e-07M
C=CCn1c(=O)n(CCOC)c(=O)c2sc3ccccc3c21	HSD17B inhib 32µM, HADH2 inhib 32µM, CRE-bla Fsk inconclusive (no result: 4MU fluor, A350 fluor)
O=C(NCCN1CCCC1)c1ccc(-n2c(=O)c(=O)[nH]c3ccccc32)cc1	none (no result: 4MU fluor, CRE-bla Fsk, A350 fluor)
COc1ccccc1N1CCN(C(=O)CSc2nc(C)c(Cc3ccccc3)c(=O)[nH]2)CC1	none
N#CC1=C2SCN(Cc3ccccc3)CN2C(=O)CC1c1ccc2c(c1)OCO2 (stereo not given)	HSD17B inhib inconclusive, HADH2 inhib 2.5µM, CRE-bla Fsk inconclusive, A350 fluor inconclusive
COC(=O)[C@@]1(Cc2ccccc2)[C@@H]2C(=CC(=O)[C@H]2CC(=O)C(=O)N(C)C)CN1C(=O)c1ccccc1	CRE-bla Fsk inconclusive (no result: 4MU fluor, A350 fluor)
CS(=O)(=O)c1nc(-c2ccco2)cc(C(F)(F)F)n1	HSD17B inhib 32µM, 4MU fluor 1.3e-08M, HADH2 inhib 10µM, CRE-bla Fsk inconclusive, A350 fluor 1.4e-08M
COC(=O)CSc1nnc2n(-c3ccc(OC)cc3)c(=O)c3c4c(sc3n12)CCCCC4	4MU fluor 2.16e-08M, A350 fluor 2.47e-08M (no result: HSD17B inhib, HADH2 inhib, CRE-bla Fsk, AID923)
c1ccc(-c2nnc(CSc3nc4ccccc4[nH]3)o2)cc1	CRE-bla Fsk inconclusive
Cc1nc(N2CCOCC2)c2nc(-c3ccccc3)n(CCCN3CCCCC3C)c2n1 (stereo not given)	HSD17B inhib 25.1µM (no result: 4MU fluor, A350 fluor)
Cn1cccc1C(=O)N1CCC[C@@]2(CCN(C(c3ccccc3)c3ccccc3)C2)C1	none
CCc1cc2c(nc1CC)CCN(CC/C(C)=N/OC[C@@H](O)COCc1ccco1)C2	none (no result: 4MU fluor, CRE-bla Fsk, A350 fluor)
Cc1cc(N2CCN(S(=O)(=O)c3ccc(Cl)cc3)CC2)c2ccccc2n1	CRE-bla Fsk inconclusive (no result: 4MU fluor, A350 fluor)
COc1c(O)cc2oc3cc(O)c(CC=C(C)C)c(O)c3c(=O)c2c1CC=C(C)C	HSD17B inhib 10µM!, CRE-bla Fsk inconclusive
CCN1CCN(C(=O)c2ccc3c(=O)n(CCC4=CCCCC4)c(=O)[nH]c3c2)CC1	HSD17B inhib inconclusive, 4MU fluor inconclusive, CRE-bla Fsk inconclusive, A350 fluor inconclusive
O=C(O)CCCC(=O)Nc1ccc(Cl)c(Cl)c1	none (no result: 4MU fluor, A350 fluor)
CCCOc1nc(N)c(C#N)c(-c2ccccc2F)c1C#N	HADH2 inhib inconclusive, CRE-bla Fsk inconclusive
O=C(Nc1ccccc1)Nc1ccccn1	CRE-bla Fsk inconclusive
CCOCCCn1c(=S)[nH]c2cc(C(=O)NCCN(CC)CC)ccc2c1=O	4MU fluor inconclusive, CRE-bla Fsk inconclusive, A350 fluor inconclusive
CCOC(=O)COc1ccc2nsnc2c1	HSD17B inhib inconclusive, 4MU fluor 3.46e-08M, CRE-bla Fsk inconclusive, A350 fluor 4.67e-08M
Cc1cc(C)n(-c2nc3ccccc3nc2N2CCN(C(=O)c3ccccc3)CC2)n1	4MU fluor 1.2e-08M, A350 fluor 1.1e-08M
O=C(NCCN1CCCC1)c1ccc2c(=O)n(CCc3ccccc3)c(=O)[nH]c2c1	HSD17B inhib 16µM, 4MU fluor 2.5e-08M, A350 fluor 2.4e-08M
CCCCCCC(=O)Cc1cc(OC)c(OC)cc1C=C(C(=O)OCC)C(=O)OCC	none (no result: 4MU fluor, CRE-bla Fsk, A350 fluor)

Bioassay records deposited in PubChem BioAssay by National Center for Advancing Translational Sciences (NCATS).
